Data taken from PubChem BioAssay AID504466 (National Center for Advancing Translational Sciences (NCATS), 2011).
The whole screen tested about 330,000 compounds, of which about 4,200 (1.3%) were called active. Inconclusive results (about 6%) are left out. Calls follow the shape of the dose curve; as a rule, active = well fitted activation curve with a large enough effect; inconclusive = small, poorly fitted or top-dose-only effect; inactive = no such curve, though single readings can be large or run the other way. Only a selection was taken, and actives are over-represented in it overall.

Assay: qHTS screen for small molecules that induce genotoxicity in human embryonic kidney (HEK293T) cells expressing luciferase-tagged ELG1; also: nearly all actives have a fitted effect of over 60% in size; as to activity change, positive = activation: % of control where 0% means no effect
Details: HEK293T ELG1-luciferase reporter, luminescence, 16 h; series mostly up to 46 µM; activity change, positive = activation: at the top concentration
Procedure, shortened: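 HEK293T cells expressing luciferase-tagged ELG1 were exposed to compound or DMSO vehicle for 16 hr at 37 °C and 5% CO2. Luciferase activity was then measured with ONE-Glo after 30 min at room temperature.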
Potency is read from the fitted curve at half-maximal effect.

| Structure (SMILES) | Potency | activity change, positive = activation |
| --- | --- | --- |
| Cc1ccc(Cc2nc(-c3cccc(C)c3)no2)cc1 | 16.4 µM (active) | – |
| CCCCOC(=O)Nc1nnc(CC(=O)NCc2ccccc2)s1 | – | 10.2% (inactive) |
| O=C(CSCc1ccc(Cl)cc1)N1CCCCC1 | 8.91 µM (active) | – |
| COc1ccc(CNC(=O)C[C@H]2C[C@H](C(=O)N3CCOCC3)[C@@]3(C)c4[nH]c5cc(CCC(=O)N(C)C)ccc5c4CCN3C2=O)cc1OC | – | 8.67% (inactive) |
| Cn1c(N)c(C(=O)COC(=O)c2ccc3ccccc3c2)c(=O)n(C)c1=O | – | -2.01% (inactive) |
| COc1ccc(/C=N/Nc2ccccc2C(=O)O)cc1 | 1.3 µM (active) | – |
| Cc1cc(C(=O)CSc2nc(N)cc(=O)[nH]2)c(C)n1-c1cccc(F)c1 | – | 9.74% (inactive) |
| CC(C)/C=N/NC(=O)c1cc(Br)ccc1O | – | -0.104% (inactive) |
| c1coc(CNc2ncnc3ccccc23)c1 | – | -10.6% (inactive) |
| Cc1ccc2nc(-c3ccc(NC(=O)CN(C)S(=O)(=O)c4ccccc4)cc3)sc2c1 | 5.8 µM (active) | – |
| O=C(Nc1cccc(S(=O)(=O)N2CCOCC2)c1)C12CC3CC(CC(C3)C1)C2 | – | -5.08% (inactive) |
| CC(C)(C)NC(=O)NC(=O)COC(=O)Cc1ccc(Cl)cc1Cl | – | -0.247% (inactive) |
| Cc1nn(Cc2ccc(Cl)c(Cl)c2)c(C)c1NC(=O)c1cc(C2CC2)on1 | – | 2.15% (inactive) |
| O=C1N[C@H](Cc2c[nH]c3ccccc23)COC(=O)[C@H](Cc2ccc(F)cc2)C/C=C\C[C@H]1CC(=O)N(CCO)Cc1ccccc1 | – | -7.25% (inactive) |
| Cc1ccc(NC(=O)COC(=O)C2CC2)cc1S(=O)(=O)N1CCOCC1 | – | -0.783% (inactive) |
| COc1cccc(C(=O)Nc2nc3ccc(S(C)(=O)=O)cc3s2)c1 | – | -11.7% (inactive) |
| Cc1ccccc1Nc1nc(N)nc(CN2CCN(c3ccccn3)CC2)n1 | – | -6.82% (inactive) |
| C1=C(CCNc2ncnc3c2cnn3-c2ccccc2)CCCC1 | 2.31 µM (active) | – |
| Cc1cccc(Nc2nc(-c3ccccc3)cs2)n1 | 2.91 µM (active) | – |
| O=C(COC(=O)c1ccc(F)cc1)NCC1COc2ccccc2O1 (centres undefined) | – | -2.33% (inactive) |
| Cc1nc2cc(-c3ccc(F)cc3)nn2c(N2CCOCC2)c1C | – | 10.7% (inactive) |
| O=C(/C=C/c1ccc2c(c1)OCO2)NCc1cn2cc(Cl)ccc2n1 | – | 1.4% (inactive) |
| CCCCCCOc1ccc(OC(=O)c2cccnc2)cc1 | – | 3.9% (inactive) |
| Nc1ncnc2c1ncn2[C@@H]1O[C@H](CNCc2cccn2-c2nccs2)[C@@H](O)[C@H]1O | – | 4.38% (inactive) |
| C[C@H]1CN([C@@H](C)CO)C(=O)Cc2cc(NS(C)(=O)=O)ccc2O[C@@H]1CN(C)CC1CC1 | – | -0.237% (inactive) |
| O=C(Oc1ccc(-c2nc(-c3ccccn3)no2)cc1)c1ccccc1 | 0.517 µM (active) | – |

| Structure (SMILES) | Potency | activity change, positive = activation |
| --- | --- | --- |
| CCOC(=O)C1CCN(C(=O)CN2C(=O)NC(C)(c3ccc4cc(OC)ccc4c3)C2=O)CC1 (centres undefined) | – | -5.31% (inactive) |
| O=C(Nc1ccccc1N1CCOCC1)c1csc2c1CCCC2 | – | 0.737% (inactive) |
| CCOC(=O)c1cc2cc(C)ccc2[nH]1 | 20.6 µM (active) | – |
| N#Cc1nc(-c2cccc3ccccc23)oc1N | – | 9.19% (inactive) |
| Cc1ccc(NC(=O)CN(C)C(=O)c2ccc(Cl)c(S(=O)(=O)NCc3ccco3)c2)cc1 | – | -2.11% (inactive) |
| N#CNC1=NCN(CCc2ccccc2)CN1 | – | -0.27% (inactive) |
| CC(C)N(C(=O)[C@H]1C[C@H](CC(=O)NC(C)(C)C)C(=O)N2CCc3c([nH]c4ccc(Cl)cc34)[C@]12C)C(C)C | – | -3.2% (inactive) |
| Cc1cc(N=Nc2ccc3ccccc3c2)ccc1O | 7.3 µM (active) | – |
| O=C(COC(=O)c1cc(S(=O)(=O)N2CCOCC2)ccc1F)NC1CC1 | – | 1.88% (inactive) |
| Cc1cc(S(=O)(=O)N2CCOCC2)ccc1OCC(=O)N1CCOCC1 | – | -0.859% (inactive) |
| Cc1ccccc1SCC(=O)OCC(=O)N1CC(=O)Nc2ccccc21 | – | 0.23% (inactive) |
| CC[C@]1(C(=O)OC)[C@H]2C(=O)N(C)C(=O)[C@H]2[C@H]2CN(C)C(=NCc3ccccc3)N21 | – | 4.13% (inactive) |
| CC(C)(C)OC(=O)NNc1c2ccccc2nc2ccccc12 | – | -4.89% (inactive) |
| CN(CC(=O)NCCc1ccc(S(N)(=O)=O)cc1)CC(=O)Nc1ccc(F)c(F)c1F | – | -0.661% (inactive) |
| COC(=O)c1ccc(NC(=O)c2ccco2)cc1 | 20.6 µM (active) | – |
| N#C/C(=C1/CCCN1)c1ccccn1 | – | -2.36% (inactive) |
| CCN(C(=O)CSc1nnc2ccccn12)C1CCS(=O)(=O)C1 (centres undefined) | – | 0.0236% (inactive) |
| CCn1nc(C(=O)NNS(=O)(=O)c2cc(/C=C/C(=O)O)cc(OC)c2OC)c2ccccc2c1=O | – | -1.69% (inactive) |
| COC(=O)CCNc1ccc2c(c1)OCCO2 | 9.2 µM (active) | – |
| COc1ccc2oc(=O)c(C(=O)NCc3ccccn3)cc2c1 | – | 10.3% (inactive) |
| CC(=O)Oc1ccc(NC(=O)CCC2CCCCC2)c(C(=O)O)c1 | – | -2.29% (inactive) |
| CC(=O)Nc1ccccc1NC(=O)c1cc(C)cc(C)c1 | – | 0.5% (inactive) |
| Cc1ccn2cc(-c3nonc3C)cc2c1 | 23.1 µM (active) | – |
| CCOc1ccccc1/C=N/Nc1nc2ccccc2o1 | – | 7.08% (inactive) |
| O=C1OC[C@@H]2CCCN2C(=O)[C@H](CC(=O)N(CCO)Cc2ccccc2)C/C=C\CC[C@@H]1Cc1ccc(F)cc1 | – | -3.58% (inactive) |
| CC[C@]12c3[nH]c4ccc(OC)cc4c3CCN1C(=O)C(CC(=O)NCc1ccco1)C[C@@H]2C(=O)N1CCN(C(=O)C2CC2)CC1 (some centres undefined) | – | 3.89% (inactive) |

| Structure (SMILES) | Potency | activity change, positive = activation |
| --- | --- | --- |
| C[C@H](CO)N1C[C@H](C)[C@@H](CN(C)C(=O)NC2CCCCC2)Oc2ccc(NC(=O)c3ccncc3)cc2C1=O | – | 3.77% (inactive) |
| COc1cc(OC)cc(C(=O)N[C@H](C(=O)NNC(=O)c2ccc(Br)cc2)C(C)C)c1 | – | -3.65% (inactive) |
| O=C(C[C@H]1C[C@H](C(=O)N2CCOCC2)[C@@]2(CCC3CCCC3)c3[nH]c4ccc(Cl)cc4c3CCN2C1=O)NCc1ccco1 | – | -5.84% (inactive) |
| CC(C)(C)OC(=O)CNC(=O)c1[nH]cnc1C(=O)N[C@@H](CCCCN)C(=O)OC(C)(C)C | – | -1.61% (inactive) |
| CS(=O)(=O)c1ccc(C(=O)NNC(=O)c2cccs2)cc1 | – | 1.1% (inactive) |
| Cc1cccc(N2O[C@H]3C=CC2CCCC3)n1 | – | 7.05% (inactive) |
| CN(C)c1ccc(-c2nnc(-c3cccnc3)o2)cc1 | 10.3 µM (active) | – |
| Clc1ccc(Nc2nc(-c3cccs3)cs2)nc1 | 1.16 µM (active) | – |
| O=C(OCC(=O)N1CCCCCC1)c1ccc(Cl)nc1 | – | 0.144% (inactive) |
| CC(C)(C)OC(=O)C[C@@H]1C/C=C\C[C@@H](CC(=O)N[C@H](CO)Cc2ccccc2)C(=O)NC[C@@H](c2ccccc2)OC1=O | – | -1.15% (inactive) |
| COc1cccc(-c2cc(C(=O)N3CCN(c4ccccc4OC)CC3)no2)c1 | – | -2% (inactive) |
| N#Cc1ccccc1NC(=O)c1cccc(COc2ccc(Cl)cc2Cl)c1 | 0.461 µM (active) | – |
| O=C(Nc1ccn(Cc2ccccc2)n1)c1cccc(F)c1 | 23.1 µM (active) | – |
| CCSc1ccccc1C(=O)Nc1ccc2c(c1)OCO2 | – | 7.6% (inactive) |
| CC1Sc2ccc(C(=O)NCc3ccccc3Cl)cc2NC1=O (centres undefined) | – | 2.84% (inactive) |
| Cc1occc1C(=O)Nc1cccc(Cn2cccn2)c1 | – | 4.11% (inactive) |
| O=C(CN1C(=O)NC2(CCCCCC2)C1=O)NCc1ccc(F)cc1 | – | -1.42% (inactive) |
| CCCCCOC(=O)NCCOC(=O)Nc1ccc(C(=O)OCC)cc1 | – | -10.5% (inactive) |
| O=C(Nc1cc(S(=O)(=O)N2CCOCC2)ccc1N1CCOCC1)c1c(F)cccc1Cl | – | -0.0492% (inactive) |
| Cc1cc(=O)n2[nH]c(-c3sccc3-n3c(C)ccc3C)cc2n1 | – | -4.68% (inactive) |
| O=C(C(=O)N1CCc2ccccc2C1)N1CCc2ccccc2C1 | – | 3.73% (inactive) |
| O=C(c1cnn2ccccc12)N1CCc2ccccc21 | 4.11 µM (active) | – |
| CCN(CC)c1ccc(/C=N/NC(=O)CNC(=O)c2cccnc2)cc1 | – | 2.7% (inactive) |
| O=C(OCCN1C(=O)c2ccccc2C1=O)Oc1ccccc1 | – | 0.764% (inactive) |
| COc1ccc(OCc2cc(C(=O)NCC3(C)COC3)no2)c(Cl)c1 | – | 12% (inactive) |
| COc1ccc(NC(=O)CCN2CCCC2)c(OC)c1 | – | 2.14% (inactive) |

| Structure (SMILES) | Potency | activity change, positive = activation |
| --- | --- | --- |
| Cc1nc2ccc(NC(=O)c3cccc(S(=O)(=O)N4CCOCC4)c3)cc2s1 | – | -6.82% (inactive) |
| Cc1ccc(OCC(=O)Nc2ccc(-c3nc4ncccc4o3)cc2)cc1 | – | 5.43% (inactive) |
| COC(=O)CSc1nnc(-c2cccnc2)o1 | – | 1.66% (inactive) |
| COc1ccc(NC(=O)CNc2cc(S(=O)(=O)N3CCOCC3)ccc2N2CCOCC2)c(OC)c1 | – | 5.87% (inactive) |
| COc1ccc(C(CC(=O)c2ccccc2)S(=O)(=O)c2ccccc2)cc1 (centres undefined) | 18.4 µM (active) | – |
| O=C(CCN1C(=O)c2ccncc2C1=O)Nc1ccc2c(c1)OCCO2 | – | 4.24% (inactive) |
| Cc1ccc(C)c(S(=O)(=O)N2CCN(c3ncnc4sccc34)CC2)c1 | – | -12.2% (inactive) |
| Cc1ccc(-c2nc(-c3ccncc3)no2)c(C)c1 | 20.6 µM (active) | – |
| N/C(=N\OC(=O)Cc1ccc([N+](=O)[O-])cc1)c1ccccn1 | – | 12% (inactive) |
| O=C(CNC(=O)c1n[nH]c2ccccc12)Nc1cc(Cl)ccc1Cl | – | 1.36% (inactive) |
| CN=C(Nc1cccc(S(=O)(=O)N2CCOCC2)c1)c1ccccc1 | – | 0.167% (inactive) |
| Cc1cccc(NC(=O)Nc2ccc(OCc3ccccc3)cc2)n1 | – | 4.5% (inactive) |
| Cc1cc(NC(=O)COC(=O)/C=C/c2ccc(C)o2)no1 | – | -0.158% (inactive) |
| COc1ccc(S(=O)(=O)Nc2cccc3c2O[C@H](CN(C)S(=O)(=O)c2ccc(OC)cc2)[C@@H](C)CN([C@H](C)CO)C3=O)cc1 | – | -0.316% (inactive) |
| COC(=O)c1sc(NC(=O)c2csc3c2CCCC3)nc1C | 2.59 µM (active) | – |
| C[C@@H]1C(c2ccc(F)cc2)=NN(c2ccc(Br)cc2)[C@H]1C(=O)N1CCOC1=O | – | 2.71% (inactive) |
| COC(=O)C1CCN(C(=O)COC(=O)c2cc(S(=O)(=O)N3CCOCC3)ccc2C)CC1 | – | -1.29% (inactive) |
| O=C(Nc1cccc(S(=O)(=O)Nc2ccc(Cl)cc2)c1)c1ccc2c(c1)OCCO2 | – | 4.3% (inactive) |
| COc1ccc(CCOC2OC(CO)C(OC(=O)/C=C/c3ccc(O)c(OC)c3)C(O[C@H]3O[C@@H](C)[C@H](O)[C@@H](O)[C@H]3O)C2O)cc1O (some centres undefined) | – | 1.06% (inactive) |
| CCCCCCSc1ccc(-c2nc3ccc(Cl)cn3c2NCc2ccccc2)cc1 | – | -2.3% (inactive) |
| Cn1c(=O)n(C)c2cc(NS(=O)(=O)c3ccc(F)cc3)ccc21 | 18.3 µM (active) | – |
| COCCN(CCOC)S(=O)(=O)NC[C@H]1O[C@@H](n2cnc3c(N)ncnc32)[C@H](O)[C@@H]1O | – | -3.03% (inactive) |
| O=C(Nc1ccc2c(c1)OCCO2)c1cnccn1 | 5.8 µM (active) | – |
| Cc1ccc(-c2csc(NC(=O)Cn3[nH]c(=O)c4ccccc4c3=O)n2)cc1 | – | 8.72% (inactive) |
| COc1ccc2oc(=O)c(C(=O)N3CCCC3)cc2c1 | – | -0.134% (inactive) |
| O=C(Oc1ccc(Br)cc1)c1cccnc1 | – | -2.16% (inactive) |
